Measurements taken from PubChem BioAssay AID720597 (Broad Institute, 2013).
Measured potencies and affinities stand elsewhere. Active and inactive are the calls of the source.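 Rule for the calls: active = fitted half-maximal dose no more than twice the top valid tested dose, for compounds that lower signal; inconclusive = fit invalid, or curve flat with activity between -70 and -30; inactive = potency past limit, curve flat within ±30, or signal increasing.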

molecular target: NAD-dependent protein deacylase sirtuin-5, mitochondrial (Homo sapiens) (UniProt Q9NXA8); assay: blockers of sirtuin-5 peptide desuccinylation – biochemical, fluorescence imaging, cherry-pick, set 6, dose response (AID 720597); details: Purified SirT5, succinyl-peptide-AMC/trypsin fluorescence; series mostly up to 15 µM;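 note: lower AMC signal can also come from blocking the trypsin step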
Sequence (Q9NXA8 whole entry, looked up): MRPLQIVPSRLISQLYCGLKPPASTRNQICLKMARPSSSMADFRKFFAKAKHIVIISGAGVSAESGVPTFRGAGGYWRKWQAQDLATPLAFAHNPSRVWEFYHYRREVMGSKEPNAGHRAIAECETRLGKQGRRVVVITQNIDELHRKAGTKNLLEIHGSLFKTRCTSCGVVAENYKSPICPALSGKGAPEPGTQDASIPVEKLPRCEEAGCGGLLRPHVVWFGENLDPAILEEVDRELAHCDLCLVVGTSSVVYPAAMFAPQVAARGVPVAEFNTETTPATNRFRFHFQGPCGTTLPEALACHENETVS

outcome, inactive:
C[C@@H](O)C#Cc1ccc([C@H]2[C@H](CO)N3CCCCN(CC4CC4)C[C@@H]23)cc1
C[C@H](CO)N1C[C@H](C)[C@H](CN(C)Cc2cccc(F)c2)Oc2ncc(C#C[C@@H](C)O)cc2C1=O
CC(C)CC#Cc1ccc2c(c1)O[C@@H](CN(C)C(=O)c1cccc(F)c1)[C@H](C)CN([C@@H](C)CO)S2(=O)=O
COc1ccc(NC(=O)N(C)C[C@H]2Oc3cc(C#CCC(C)C)ccc3S(=O)(=O)N([C@H](C)CO)C[C@H]2C)cc1
CS(=O)(=O)N1[C@@H](CO)[C@@H](c2ccccc2)C12CN(C(=O)c1ccccc1F)C2
C[C@@H]1CN([C@H](C)CO)S(=O)(=O)c2ccc(C#C[C@@H](C)O)cc2O[C@H]1CN(C)Cc1ccc(-c2ccccc2)cc1
COc1ccc(S(=O)(=O)Nc2ccc3c(c2)C(=O)N([C@H](C)CO)C[C@@H](C)[C@H](CN(C)Cc2ccc(C(F)(F)F)cc2)OCCCC[C@H](C)O3)cc1
Cc1ccc(S(=O)(=O)N(C)C[C@@H]2OCCCC[C@@H](C)Oc3ccc(NS(=O)(=O)c4ccc(F)cc4)cc3C(=O)N([C@H](C)CO)C[C@H]2C)cc1
Cn1cnc(CCNC(=O)C[C@@H]2CC[C@@H]3[C@H](COC[C@H](O)CN3C(=O)C3CCCC3)O2)c1
Cc1noc(C)c1NC(=O)Nc1cccc2c1O[C@H](CN(C)Cc1ccc(Oc3ccccc3)cc1)[C@H](C)CN([C@@H](C)CO)C2=O
COc1ccc(NC(=O)N(C)C[C@H]2OCCCC[C@@H](C)Oc3ccc(NC(=O)Cc4ccccc4)cc3C(=O)N([C@H](C)CO)C[C@@H]2C)cc1
